From PubChem BioAssay come the findings set out here.

Values joined by “and” are separate entries in the source; they are usually repeats but may differ in a detail not shown here. Equal entries are not always repeated. Results filed as inconclusive are left out. Active and inactive are the calls of the source. Unless noted, the limit is not given here; nearly all actives have AC50 up to about 26 µM.

A short description of assay [1]: viability loss in pontine glioma line – cell-based, SU-DIPG-XXV, MIPE5.0, CellTiter-Glo, qHTS, dose response (AID 1347065).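 Also: cells exposed to compound for 48 hours before ATP readout.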 As to conditions: CellTiter-Glo ATP luminescence.
Assay [2] is described as follows: growth inhibition of DIPG cells – cell-based, MIPE4.0 library, CellTiter-Glo luminescence, qHTS (AID 1347066; cut-off not given, nearly all actives have AC50 up to about 30 µM;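 also: cells exposed to compound for 48 hours before readout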). The conditions noted are these: SU-DIPG-VI viability, CellTiter-Glo ATP luminescence. In general terms: Cellular ATP, detected with luciferase, serves as a proxy for viable cell number.
Assay [3] in a line: JHH-DIPG-1 glioma cell viability, MIPE5.0 library, CellTiter-Glo luminescence, qHTS (AID 1347067).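 Also: cells exposed to compound for 48 hours before readout.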 As to conditions: JHH-DIPG-1 glioma viability, CellTiter-Glo ATP luminescence.
Assay [4] can be described thus: growth inhibition of DIPG cells – cell-based, MIPE5.0 library, qHTS (AID 1347068; cut-off not given, nearly all actives have IC50 up to about 30 µM). The conditions noted are these: SU-DIPG-XXV viability. On the technique in general: In qHTS, concentration-response curves come from the screen itself.
The nature of assay [5]: viability loss with induced miR-34 in A549 – imaging, A549 dox-inducible miR-34, nuclei and caspase counts, primary screen (AID 1347080;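 active = compounds whose cell count with miR-34 switched on is under 0.7 times the count with it off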). As to conditions: A549 miR-34 inducible, Hoechst nuclei count, 48 h.
A short description of assay [6]: MELAS cybrid and Rieske KO viability enhancers – cell-based, MELAS cybrids, Rieske KO mouse fibroblasts, CellTiter-Glo, primary screen (AID 1508586;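 active = mean z-score across replicates of 1.96 or higher in either the MELAS or the Rieske mutant cell line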;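 also: z relative to plate mean and SD of compound and empty wells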). As to conditions: low glucose.
Assay [7] can be described thus: blockers of cellular phospholipid synthesis – cell-based, LOPAC library, screen 4, primary screen (AID 1347384; call rule not given here). As to conditions: animal cells, phospholipid biosynthesis inhibition screen; at 10 µM.
Assay [8] can be described thus: chitosan synthesis blockers in C. neoformans – flow cytometry, Cibacron Brilliant Red staining (AID 1347148; call rule not given here;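 also: compound exposure lasted three days at 37 degrees C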). As to conditions: Cryptococcus neoformans chitosan, stronger effect = lower value; at 10 µM unless noted. A general note: In flow cytometry, cells or beads pass a laser one at a time.
Setting [9] is: stronger effect = lower value, cell number ratio, induced over uninduced.
Setting [10] is: measured here: relative caspase fold change +Dox/-Dox.
[11] abbreviates: measured here: total cells with miR-34 induction, stronger effect = lower value.
Where [12] appears, read: measured here: total cells without miR-34 induction.
Where [13] appears, read: MELAS cybrid survival, CellTiter-Glo 48 h, stronger effect = higher value.
Setting [14] is: Rieske KO mouse fibroblast survival, CellTiter-Glo 72 h.

On to `Nc1ccc(S(N)(=O)=O)cc1`, for which the result in assay [1], in assay [2], in assay [3] and in assay [4] was inactive. For the same compound, the fold change was 0.863 (inactive) and 1.01 (inactive) and 0.955 (inactive) in assay [5] (setting [9]); 1.61 and 1.13 and 2.65 in assay [5] (setting [10]). The cell count is 8720 and 8600 and 12400 in assay [5] (setting [11]); 10100 and 8510 and 12900 in assay [5] (setting [12]). Further, the z-score in assay [6] (setting [13]) was -0.359 (inactive) and -1 (inactive); in assay [6] (setting [14]) it was 0.662 and -0.707.
With `CC(C)c1ccc2oc3nc(N)c(C(=O)O)cc3c(=O)c2c1`, the result in assay [1], in assay [2], in assay [3] and in assay [4] was inactive. For the same compound, the fold change in assay [5] (setting [9]) was 0.955 (inactive); in assay [5] (setting [10]), 1.68. Besides, the results for the cell count in assay [5] (setting [11]) and in assay [5] (setting [12]) were 9060 and 9490, respectively. Also, the figures for the z-score in assay [6] (setting [13]) and in assay [6] (setting [14]) were 0.841 (inactive) and -1.05, respectively.
`CNC[C@H](O)c1cccc(O)c1`: the call in assay [1], in assay [2], in assay [3], in assay [4] and in assay [7] was inactive. For the same compound, the fold change in assay [5] (setting [9]) was 0.733 (inactive) and 0.885 (inactive) and 0.869 (inactive); in assay [5] (setting [10]), 1.33 and 1.38 and 1.19. For the same compound, the cell count in assay [5] (setting [11]) was 6820 and 9660 and 11500; in assay [5] (setting [12]) it was 9300 and 10900 and 13200. Also, the z-score in assay [6] (setting [13]) is -0.327 (inactive); in assay [6] (setting [14]), 0.52.
For `CC1=C(C)C(=O)C(C(CCCCCC(=O)O)c2ccccc2)=C(C)C1=O` (centres undefined), the call in assay [1], in assay [2], in assay [3] and in assay [4] was inactive. Moreover, the figures for the fold change in assay [5] (setting [9]) and in assay [5] (setting [10]) were 0.907 (inactive) and 0.844, respectively. Besides, the cell count in assay [5] (setting [11]) amounted to 9450; in assay [5] (setting [12]), 10400.
In the case of `CN(C)CC/C=C1/c2ccccc2COc2ccc(CC(=O)O)cc21`, the result in assay [1], in assay [2], in assay [3] and in assay [4] was inactive. Besides, the fold change was 0.88 (inactive) in assay [5] (setting [9]) and 0.692 in assay [5] (setting [10]). Moreover, the values for the cell count in assay [5] (setting [11]) and in assay [5] (setting [12]) were 9640 and 10900, respectively. Moreover, the z-score was 0.699 (inactive) and 0.823 (inactive) in assay [6] (setting [13]); -0.41 and 0.615 in assay [6] (setting [14]).
Consider `C#C[C@]1(O)CC[C@H]2[C@@H]3CCc4cc(OC)ccc4[C@H]3CC[C@@]21C`, for which the outcome in assay [1], in assay [2], in assay [3] and in assay [4] was inactive. Further, the results for the fold change in assay [5] (setting [9]) and in assay [5] (setting [10]) were 0.882 (inactive) and 0.717, respectively. Moreover, the cell count is 9180 in assay [5] (setting [11]) and 10400 in assay [5] (setting [12]). Moreover, the results for the z-score in assay [6] (setting [13]) and in assay [6] (setting [14]) were 1.7 (inactive) and 0.807, respectively.
Regarding `CC1=NN(c2ccccc2)C(=O)C1`, the compound was classed as inactive in assay [1], in assay [2], in assay [3] and in assay [4]. The fold change in assay [5] (setting [9]) was 0.988 (inactive) and 0.936 (inactive) and 0.929 (inactive); in assay [5] (setting [10]) it was 0.941 and 1.18 and 0.593. Also, the cell count in assay [5] (setting [11]) was 5320 and 7500 and 8540; in assay [5] (setting [12]), 5390 and 8010 and 9190. Further, in assay [8], the fold fluorescence is 4.15 [at 287 µM] (inactive). For the same compound, the z-score in assay [6] (setting [13]) was -0.423 (inactive); in assay [6] (setting [14]), 0.67.
Take `NC(=O)c1ncn([C@@H]2O[C@H](CO)[C@@H](O)[C@H]2O)c1O`: the compound was classed as inactive in assay [1], in assay [2], in assay [3], in assay [4] and in assay [7]. The fold change in assay [5] (setting [9]) is 1.09 (inactive); in assay [5] (setting [10]) it was 1.07. For the same compound, the cell count was 10800 in assay [5] (setting [11]) and 9890 in assay [5] (setting [12]).
